This note sets out measurements from PubChem BioAssay.

Unmarked numbers belong to inactive results. The rule behind the calls is not given here.

Chain of L-lactate dehydrogenase (Plasmodium falciparum (isolate CDC / Honduras)) (Q27743 whole entry, looked up): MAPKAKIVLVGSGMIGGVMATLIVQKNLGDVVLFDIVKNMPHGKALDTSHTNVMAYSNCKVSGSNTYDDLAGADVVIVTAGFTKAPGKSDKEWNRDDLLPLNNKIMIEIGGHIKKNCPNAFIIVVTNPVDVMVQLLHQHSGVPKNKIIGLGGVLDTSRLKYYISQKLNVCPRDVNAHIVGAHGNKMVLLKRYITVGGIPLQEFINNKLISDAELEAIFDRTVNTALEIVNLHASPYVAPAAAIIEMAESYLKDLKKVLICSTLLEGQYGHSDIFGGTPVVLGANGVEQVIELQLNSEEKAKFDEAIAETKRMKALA

This assay has as its target L-lactate dehydrogenase (Plasmodium falciparum (isolate CDC / Honduras)) (UniProt Q27743). Put plainly: PfLDH activity inhibition – cell lysate, 3D7 strain, counter-screen for P. falciparum growth inhibition project (AID 2304).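 Note: 0% = vehicle and 100% = reference inhibitor.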 The conditions noted are these: P. falciparum 3D7 crude extract, LDH APAD/NBT absorbance; at 2 µM; stronger effect = higher value.
As usually defined, the inhibition is the drop in the measured response relative to a control, in per cent. Consider `Cc1ccccc1C1CCN(C2CCC(NC(=O)c3cc4cc(C(C)C)ccc4[nH]3)CC2)CC1` (stereo not given), for which the inhibition was -3%. The same measure for `CCN(CC)CCCC(C)Nc1cc(C=Cc2ccccc2Cl)nc2cc(Cl)ccc12` (stereo not given): -2%.

Regarding `N/C(=N\c1ncccn1)Nc1cccc(Cc2ccccc2)n1`, the inhibition was -2%. The same measure for `Cc1cc([N+](=O)[O-])ccc1N1CCN(CCCCNC(=O)c2ccc(NC(=O)c3ccc(Cl)cc3)cc2)CC1`: 2%. As for `Cc1ccc(OCC2CCN(c3ncc(C(=O)NCCCN4CCCC4=O)cc3Cl)CC2)cc1`, the inhibition is 0%. The same measure for `NC1CCN(Cc2cccc(-c3ccc(-c4nc5ccccc5[nH]4)cc3)c2)C1` (stereo not given): -7%. In the case of `O=C(/C=C/c1ccccc1Cl)NC1CCC(CN2CCC(c3c[nH]c4ccncc34)CC2)CC1` (stereo not given), the inhibition is -2%. As to `COC(=O)c1cccc(CNCc2ccc(-c3cccc(-c4nc5c(C)cccc5[nH]4)c3)cc2)c1`, the inhibition is 7%. On to `Cc1cccc2[nH]c(-c3cccc(-c4cccc(NC(=O)CNC(=O)c5ccc(O)cc5)c4)c3)nc12`, for which the inhibition is -1%. To `CC(=O)NCCNc1nccc(N2CCc3ncnc(Nc4ccc(OCc5cccc(F)c5)c(Cl)c4)c3C2)n1` belongs 5%; to `COc1ccc(-c2cccc(NC(=O)c3cccc(Cl)c3)c2)cc1CN(C)CCN(C)C`, 4%. As to `O=C(NCC1Cc2cc(Oc3ccccc3)ccc2O1)c1ccc([N+](=O)[O-])o1` (stereo not given), the inhibition was -3%. With `CCCCn1c(SC(C)C)nc2c(c1=O)C1(CCCCC1)Cc1ccccc1-2`, the inhibition was -2%.

Take `CC(=O)Nc1ccc(S(=O)(=O)N2CCN(c3nc(NC4CCCC4)c4ccccc4n3)CC2)cc1`: the inhibition is 1%. With `Cc1ccc(O)cc1Nc1ccnc2ccc(-c3csc(CNCCN4CCOCC4)n3)cc12`, the inhibition is -2%.

Take `COc1ccc(Cc2c(C)nc3nc(N)nc(N)c3c2C)cc1`: the inhibition is 8%.

`Cc1cccc2[nH]c(-c3ccc(-c4ccc(NC(=O)C(C)CN(C)C)cc4)cc3)nc12` (stereo not given): the inhibition was -6%. Take `COc1ccc(CNC2CCN(C)CC2)cc1-c1ccc(S(=O)(=O)NCCc2ccccn2)cc1`: the inhibition was -5%. Regarding `CCCNc1ccc(-c2cc(C(N)=O)c3[nH]cc(C4CCN(S(=O)(=O)CC)CC4)c3c2)cn1`, the inhibition is -1%. With `COc1cc(-c2ccccc2)ccc1C(=O)Nc1ccc2c(c1)N(C)CCC2`, the inhibition is -4%.

On to `O=C(Nc1ccc2nccc(N3CCN4CCC[C@H]4C3)c2c1)c1ccc(Cl)c(Cl)c1`, for which the inhibition is -8%. As for `O=C(/C=C/c1ccc(Cl)c(Cl)c1)NCCCCCCN1CCN(C(=O)Nc2cccc(Cl)c2)CC1`, the inhibition is -3%. Take `Fc1cccc(COc2ccc(Nc3ncnc4ccc(-c5nnc(C(F)(F)F)o5)cc34)cc2Cl)c1`: the inhibition was 5%. On to `CC(C)c1sc(N2CCN(C)CC2)nc1C(=O)Nc1cccc2c1CCCC2`, for which the inhibition is -1%. With `COc1ccc2c(NN=Cc3ccc(F)cc3)cc(C)nc2c1`, the inhibition was -3%. The same measure for `COc1ccc(C=NNc2cc(C)nc3ccccc23)cc1OC`: -1%. The same measure for `O=S(=O)(c1ccc(Oc2ccccc2)cc1)N(CCC(O)(C(F)(F)F)C(F)(F)F)Cc1cccc(O)c1`: 5%; for `COc1cc(CNCCCCCCNCc2cc(OC)c(OC)c3ccccc23)c2ccccc2c1OC`: -1%. For the compound `CC(C)(C)c1ccc(OCCCON2C(N)=NC(N)=NC2(C)C)cc1`, the inhibition is -4%. To `Cc1cc(C(F)(F)F)n2nc(C3CCN(Cc4cc(C)c(O)c(C)c4)C3)cc2n1` (stereo not given) belongs 0%; to `COc1cc2nc(N(C)CC3COc4ccccc4O3)nc(N)c2cc1OC` (stereo not given), -1%. For the compound `OCC1CCN(Cc2cccc(-c3ccc(-c4nc5ccc(C(F)(F)F)cc5[nH]4)s3)c2)CC1`, the inhibition was -9%. For the compound `CCN(CC)CCn1c2ccccc2c2ccc(C(=O)Nc3ccc4sc(C)nc4c3)cc21`, the inhibition was -5%. `O=C(Nc1ccnc(N2C[C@H]3C[C@@H]2CN3Cc2cccc(O)c2)c1)c1ccc(F)cc1`: the inhibition is 4%. Regarding `COc1cc2nc(N3CCC(CNC(=O)c4ccc(-c5ccc(-c6noc(C)n6)cc5C)cc4)CC3)nc(N)c2cc1OC`, the inhibition was -4%. Turning to `Cc1cc(C(F)(F)F)nn1-c1ccc(NC(=O)c2ccco2)cc1`, the inhibition is -3%.

For the compound `Cc1nc(-c2ccncc2)sc1C(=O)Nc1ccc(Cl)cc1C(=O)Nc1ccc(Cl)cc1`, the inhibition is -3%.

With `CS(=O)(=O)c1ccc(CNCc2cccc(-c3ccc(-c4nc5ccc(C(F)(F)F)cc5[nH]4)cc3)c2)cc1`, the inhibition is 4%. To `Cn1cc(C2CCN(CCCCCNC(=O)/C=C/c3ccc(Cl)c(Cl)c3)CC2)c2cc(O)ccc21` belongs -2%. In the case of `CC1CN(Cc2ccccc2)CCN1c1ccc(NC(=O)c2cccs2)cc1` (stereo not given), the inhibition was -2%.
